Assay outcomes: PubChem BioAssay, National Center for Advancing Translational Sciences (NCATS)
Hits are enriched below; roughly 14% of the tested compounds scored in any of these assays.
Shiga toxin inh: inhibitors of Shiga toxin in Vero cells; Vero cells, Shiga toxin protein synthesis inhibition reporter; inhibition, % at 38.7 µM; actives 9.2% (n = 290,000); in the data active = inhibition mostly above about 28%, no sharp cut-off; inactive = mostly below about 43%; also: 0% is about no effect
Giardia FBPA inh: inhibitors of Giardia lamblia fructose-1,6-bisphosphate aldolase; A8B2U2; purified Giardia FBPA; Potency, µM (titrated, usually from 59.6 µM), for inactives: at the highest dose activity, negative = inhibition, hits mostly inhibitors; actives 0.71% (n = 290,000); also: potency is read from the fitted curve at half-maximal effect; % is scaled to controls: 0 for no effect and ±100 for the full control effect; nearly all actives have a fitted effect of over 55% in size
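40 nM FBPA preincubated 10 min at RT with compound (up to 57.5 uM final), then substrate plus GAPDH/TPI/NAD/arsenate coupling and diaphorase/resazurin added. Fluorescence read after 20 min at RT, 525/598 nm.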
LmPK inhibitor: inhibitors of Leishmania mexicana pyruvate kinase | Q27686 | purified LmPK, Kinase-Glo ATP luminescence, 1 h | Potency, µM (doses to about 57.5 µM), for the others: at the top dose activity change, negative = inhibition, hits mostly inhibitors | actives 0.37% (n = 290,000) | AID 1721; also: potency is read from the fitted curve at half-maximal effect; % is scaled to controls: 0 for no effect and ±100 for the full control effect
Target sequence (Q27686 whole entry, looked up): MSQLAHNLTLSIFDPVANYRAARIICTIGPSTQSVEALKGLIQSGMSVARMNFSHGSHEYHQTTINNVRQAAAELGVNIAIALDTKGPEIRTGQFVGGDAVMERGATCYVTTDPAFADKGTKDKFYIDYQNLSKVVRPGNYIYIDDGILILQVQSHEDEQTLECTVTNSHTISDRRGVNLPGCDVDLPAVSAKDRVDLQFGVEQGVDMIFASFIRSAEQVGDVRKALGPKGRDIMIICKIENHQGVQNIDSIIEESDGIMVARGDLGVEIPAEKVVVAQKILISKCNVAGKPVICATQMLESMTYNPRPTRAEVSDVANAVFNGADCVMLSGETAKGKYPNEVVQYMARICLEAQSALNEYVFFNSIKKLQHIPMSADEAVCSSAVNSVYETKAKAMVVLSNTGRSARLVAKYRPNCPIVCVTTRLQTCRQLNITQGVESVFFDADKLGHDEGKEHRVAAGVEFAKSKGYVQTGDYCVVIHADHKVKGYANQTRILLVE
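Screened at intermediate enzyme activity to detect both inhibitors and activators: LmPK at 0.1 nM, with a 0.5 nM enzyme column as activation reference. PEP 0.5 mM, ADP 0.1 mM; ATP detected by luminescence after 1 h.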
Cycloheximide cs: affects cycloheximide protein synthesis inhibition readout, counter-screen | max response, % | cell reporter, cycloheximide protein synthesis inhibition counterscreen | actives 12% (n = 300,000); in the data active = max response mostly above about 13%, no sharp cut-off; inactive = mostly below about 14%; also: read at 38.3 µM for the half of the compounds with a filed dose; 0% is about no effect
NS1 function inh: blocks influenza NS1 protein function. Potency, µM (top dose mostly 46.1 µM), for the others: at the top dose activity, positive = more growth. actives 0.4% (n = 270,000); calls by dose curve; also: potency is read from the fitted curve at half-maximal effect; actives are rising curves; nearly all actives have a fitted effect of over 50% in size
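Recovery from NS1-induced slow growth read by OD600 in budding yeast switched to galactose assay medium (pH 6.0, -URA) at 1:100 dilution. Compound 23 nl per well; the matching strain lacking NS1 serves as control.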
Numbers without * were called inactive; u = inconclusive; x = no result given; + = active, no number; [ ] = another dose, or the depositor's remark. Unless noted, calls follow the shape of the dose curve; as a rule, active = well fitted curve in the direction sought with a large enough effect; inconclusive = small, poorly fitted or top-dose-only effect, or another doubt; inactive = no such curve, though single readings can be large; an effect the other way counts as inactive or inconclusive.

SMILES	Shiga toxin inh	Giardia FBPA inh	LmPK inhibitor	Cycloheximide cs	NS1 function inh
CCCCOC(=O)c1ccc(NC(=O)c2cc(Cl)c(Cl)cc2C(=O)O)cc1	66*	10%	1%	32*	4%
CC(C)(C)c1ccc(C(=O)Oc2ccc3c(c2)OCC3=O)cc1	86*	5%	1%	54*	13%
Cc1nc(=S)n(-c2ccccc2)[nH]1	-5	-24%	-5%	5	7%
Cc1ccc(NC(=O)c2cc(-n3cnnc3)ccc2Cl)cc1	-1	-3%	0%	-2	-4%
COc1ccc(Nc2cc(C(=O)N3CCc4ccccc4C3)c3ccccc3n2)c(OC)c1	17	-9%	5%	9	x
S=C(Nc1cccnc1)N1CCc2ccccc21	-4	-14%	0%	-1	1%
CCCC(=O)Nc1ccc(NC(=O)c2cccs2)cn1	98*	-5%	2%	19*	-7%
CC(=O)Nc1ccc(N=Cc2c(O)ccc3ccccc23)cc1	-7	-17%	1%	1	-20%
COC(=O)C/C=C\[C@@H](C)[C@@H](/C=N\O[C@@H](C)c1cc(-c2c(C)cc(C)cc2C)no1)OC	x	-1%[12.9 µM]	x	x	x
CCOC(=O)c1cc(NC(=O)c2ccoc2C)cc(C(=O)OCC)c1	19	-9%	-4%	17*	-31%
CC(=O)N1CCN(Cc2nc3cc(NC(=O)c4cccs4)ccc3n2C)CC1	-7	-10%	6%	1	4%
COc1ccc(S(=O)(=O)N2c3cc(Cl)ccc3Oc3nc4ccccc4nc32)cc1	50*	-1%	1%	17	13%
CC(=Nc1ccc(C)cc1C)c1sc2ccccc2c1O	119*	-5%	-14%	37*	-4%
O=C(O)c1ccccc1-c1c2cc(Br)c(=O)cc-2oc2[c]([Hg])c(O)c(Br)cc12	x	22µM*	x	x	x
CCOC(=O)c1nc(-c2ccccc2)oc1N(C)C	-6	1%	-11%	17*	-12%
S=C(NCCCc1ccccc1)NC1CCCCC1	71*	u	-7%	47*	-98%
Cc1ccc(NC2=CC(=O)CC(C)(C)C2)cc1F	-2	-8%	0%	-1	0%
COC(=O)c1ccc(CSc2nc3ccc(Cl)cc3[nH]2)o1	-6	-17%	2%	-2	-4%
CCOc1ccc(-n2cnc3sc4c(c3c2=O)CCCC4)cc1	22	-1%	1%	12	-9%
CC(=O)c1nn(-c2cccc(Br)c2)cc1C(=O)c1ccco1	24	2%	1%	-1	5%
CC(Sc1nnc2ccccn12)C(=O)Nc1ccc2c(c1)OCCO2 (centres undefined)	85*	4%	10%	21*	x
Cc1cccc(OCc2nc3ccccc3n2C)c1	29*	-27%	4%	37*	-44%
O=C(OCc1nnc(-c2ccccc2)o1)C12CC3CC(CC(Br)(C3)C1)C2	56*	-1%	0%	35*	x
CC(/C=C/C(=O)c1ccc(C)cc1)=C\c1ccccc1	22	-7%	-1%	18*	-7%
CCOC(=O)c1sc(NC(=S)NC(=O)c2ccccc2)nc1C	165*	u	-14%	42*	x
SMILES	Shiga toxin inh	Giardia FBPA inh	LmPK inhibitor	Cycloheximide cs	NS1 function inh
CC(=O)c1ccc(NC(=O)c2cc(CC(C)C)nc3ccccc23)cc1	82*	14%	-2%	48*	-23%
Brc1ccc(Oc2ncc(CN3CCOCC3)s2)cc1	41	3%	-2%	33*	-22%
CC1=NN(C(=O)c2csc(C)c2C)C(O)(C(F)(F)F)C1 (centres undefined)	47*	3%	0%	37*	7%
COc1ccc(-n2nc(C(=O)NCC(=O)N3CCCC(C)C3)c3ccccc3c2=O)cc1 (centres undefined)	39	0%	1%	18*	-17%
CC1=NN(C(=O)c2csc(C)c2)C(O)(C(F)(F)F)C1 (centres undefined)	33	5%	1%	28	-3%
CCN1CCN(C(c2cccc(OC)c2OC)c2nnnn2Cc2ccco2)CC1 (centres undefined)	-7	-3%	-6%	-2	4%
COc1ccc2c(c1)C1=NN(/C(C)=C/C(C)=O)C(c3cccc(F)c3)C1CC2 (centres undefined)	4	u	1%	1	3%
CCNc1ncc2nc(-c3ccc(Cl)cc3)c(=O)n(C[C@H]3CCCO3)c2n1	x	-4%	x	x	x
O=C(Nc1ccccc1Cl)c1cccc(NC(=O)C2CCCC2)c1	2	8%	3%	12*	-43%
Cc1cc(C(=O)Nc2ccc3c(c2)OCCO3)nn1C(C)(C)C	140*	3%	5%	79*	0%
CC(C)Cc1csc(NC(=O)c2ccc(F)cc2)c1C(=O)O	56*	-21%	-4%	40*	-30%
Cc1ccc(S(=O)(=O)NCc2ccccc2)cc1C(=O)NC1CCC(C)CC1 (centres undefined)	55*	x	0%	12*	9%
COc1ccc(/C(N)=N/OC(=O)c2cccc([N+](=O)[O-])c2)cc1	26	3%	-10%	1	-4%
Cn1cc(C(=O)Nc2ccc3c(c2)CCC3)cn1	75*	-9%	-7%	56*	-8%
Nc1ccc(-c2nc3ncccc3o2)c(O)c1	69*	10%	-14%	21*	-43%
O=C(CSc1ncccn1)NCc1cccc(Cl)c1	95*	-24%	-3%	42*	x
O=[N+]([O-])c1ccc(C2CC(c3ccccc3)=Nc3ccccc3S2)cc1 (centres undefined)	67*	u	2%	57*	-52%
C=CCNC(=O)[C@H]1N2C(=O)c3ccccc3C2SC1(C)C (some centres undefined)	35	-22%	0%	0	3%
COc1ccc(-c2nc3ccccn3c2Cl)cc1	22	-5%	u	41*	-66%
Cc1ccc(CCN=c2c([N+](=O)[O-])nn(-c3ccccc3)n2O)cc1	23	-5%	-1%	7	-7%
CC1OC(n2cc(F)c(=O)[nH]c2=O)C(O)C1O (centres undefined)	x	2%	x	x	x
Cc1nc2cnc(OCc3ccccc3)nc2n(CCc2ccccc2)c1=O	x	3%	x	x	x
O/N=C/c1cn(-c2ccccc2)nc1-c1ccccc1	12	-3%	6%	14*	-32%
CN(c1ccccc1C(=O)Nc1ccc2c(c1)OCCO2)S(C)(=O)=O	-4	-3%	-4%	1	9%
CC(=O)c1sc(NC(=O)C(C)(C)C)nc1C	23	0%	4%	-2	-3%
O=C(CSC1=Nc2ccccc2C2CC=NN12)Nc1ccc2c(c1)OCO2 (centres undefined)	10	-28%	8%	16*	x
Cc1ccc(NC(=O)CSc2nnnn2C)cc1S(=O)(=O)N(C)C	31	1%	0%	17*	3%
Nc1ncnc2nc(N3CCN(CCO)CC3)[nH]c12	x	x	x	x	0%
